Source: PubChem BioAssay (NCI)
The panel holds about 83,000 compounds, 20% with a hit somewhere; the sample as a whole holds those more often.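 Interpretation: 100, growth as untreated; towards 0, rising growth inhibition; 0, no net growth; 0 to -100, cell death. Compounds scoring below 10 were considered active.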 Active and inactive are the calls of the source.

Assays:
Test in all cases: NCI-60 one-dose screen, 48 h (100 = growth as untreated, 0 = no growth, -100 = all killed)
[1] = tested on: DU-145 prostate; conditions: 10 µM
[2] = tested on: K-562 leukemia; conditions: 10 µM
[3] = tested on: MALME-3M melanoma; conditions: 10 µM
[4] = tested on: MDA-MB-231 breast; conditions: 10 µM
[5] = tested on: RXF 393 renal; conditions: 10 µM
[6] = tested on: SF-268 CNS; conditions: 10 µM
[7] = tested on: SF-295 CNS; conditions: 10 µM
[8] = tested on: SF-539 CNS; conditions: 10 µM
[9] = tested on: UACC-257 melanoma; conditions: 10 µM
[10] = tested on: M14 melanoma; conditions: 10 µM
[11] = tested on: HCT-15 colon; conditions: 10 µM
[12] = tested on: HT29 colon; conditions: 10 µM
[13] = tested on: SNB-19 CNS; conditions: 10 µM
[14] = tested on: U251 CNS; conditions: 10 µM
[15] = tested on: PC-3 prostate; conditions: 10 µM
[16] = tested on: SK-MEL-5 melanoma; conditions: 10 µM
[17] = tested on: UACC-62 melanoma; conditions: 10 µM unless noted
[18] = tested on: LOX IMVI melanoma; conditions: 10 µM
[19] = tested on: SK-MEL-28 melanoma; conditions: 10 µM
[20] = tested on: SNB-75 CNS; conditions: 10 µM

Measured: growth

O=[N+]([O-])c1cccc(C(F)(F)F)c1
inactive: [1] 120% | [2] 119% | [3] 135% | [4] 98% | [5] 98.7% | [6] 102% | [7] 101% | [8] 102% | [9] 97.3% | [10] 97.9% | [11] 93.8% | [12] 98.7% | [13] 103% | [14] 104% | [15] 94.6% | [16] 107% | [17] 101% | [18] 99.7%

CCC(O)CC(CC)CO (stereo not drawn)
inactive: [1] 121% | [2] 105% | [3] 128% | [4] 108% | [5] 119% | [6] 113% | [7] 109% | [8] 99.4% | [9] 110% | [10] 102% | [11] 104% | [12] 113% | [13] 114% | [14] 111% | [15] 101% | [16] 106% | [17] 112% | [18] 103% | [19] 101%

CCNCCCCNCCCCNCCCCNCCCCNCC
inactive: [1] 82.1% | [2] 61% | [4] 109% | [5] 81.7% | [6] 138% | [7] 62.3% | [8] 122% | [9] 30.7% | [10] 66.9% | [11] 99.1% | [12] 72.1% | [13] 81.1% | [14] 95.5% | [15] 84.6% | [16] 73.8% | [17] 72.8% | [18] 75.3%
active: [3] -12.6%

N#Cc1ccc(OC(=O)Nc2ccc(Cl)c(Cl)c2)cc1
inactive: [1] 72.3% | [2] 44% | [3] 72.9% | [4] 93% | [5] 91.5% | [6] 94.4% | [7] 41.4% | [8] 91.5% | [9] 86.2% | [10] 76.6% | [11] 53.6% | [12] 63.4% | [20] 93.2% | [13] 87% | [15] 36.2% | [17] 65.7% | [19] 94.1%

COc1ccc(Oc2c(I)cc(CC(NC(C)=O)C(=O)O)cc2I)cc1 (stereo not drawn)
inactive: [1] 107% | [2] 63.9% | [3] 88.4% | [4] 78.8% | [5] 88.6% | [6] 91.7% | [7] 62.3% | [8] 111% | [9] 83.8% | [10] 80.8% | [11] 96.6% | [12] 85.2% | [20] 87.1% | [14] 86.5% | [15] 69.5% | [16] 60.7% | [17] 73.5% | [18] 70% | [19] 103%

COC(=O)Nc1cccc(Cl)c1OC
inactive: [1] 114% | [2] 113% | [3] 106% | [4] 124% | [5] 90% | [6] 107% | [7] 81.8% | [8] 98.2% | [9] 103% | [10] 110% | [11] 96.4% | [12] 111% | [20] 99% | [13] 112% | [15] 103% | [16] 100% | [17] 111% | [19] 114%

S=C1CCCCCN1
inactive: [1] 110% | [2] 107% | [3] 107% | [4] 111% | [5] 123% | [6] 99.6% | [7] 102% | [8] 96.8% | [9] 97.8% | [10] 105% | [11] 100% | [12] 108% | [20] 89.1% | [13] 99.1% | [15] 105% | [16] 107% | [17] 100% | [18] 101% | [19] 105%

CCCCCCCCO
inactive: [1] 104% | [2] 101% | [3] 106% | [4] 118% | [5] 106% | [6] 108% | [7] 108% | [8] 97.4% | [9] 101% | [10] 105% | [11] 98.3% | [12] 111% | [20] 90.1% | [13] 103% | [15] 94.3% | [17] 108% | [18] 105% | [19] 112%

COC(=O)c1cccc(Br)c1
inactive: [1] 111% | [2] 121% | [3] 111% | [4] 111% | [5] 146% | [6] 108% | [7] 102% | [8] 98.7% | [9] 112% | [10] 101% | [11] 101% | [12] 115% | [20] 96.5% | [13] 107% | [15] 86.4% | [16] 106% | [17] 97.2% | [18] 108% | [19] 118%

Cc1cccc(CO)c1
inactive: [1] 98.1% | [2] 97.7% | [3] 104% | [4] 104% | [5] 121% | [6] 95.4% | [7] 100% | [8] 108% | [9] 99.9% | [10] 108% | [11] 105% | [12] 108% | [20] 95.1% | [13] 107% | [15] 104% | [16] 99.7% | [17] 104% | [18] 100% | [19] 109%

Cc1cc(=O)n(-c2ccc(F)cc2)[nH]1
inactive: [1] 109% | [2] 99.1% | [3] 102% | [4] 105% | [5] 93.5% | [6] 101% | [7] 86.8% | [8] 90.8% | [9] 103% | [10] 108% | [11] 89.6% | [12] 105% | [20] 88.5% | [13] 103% | [15] 90% | [16] 97.5% | [17] 101% | [19] 119%

COc1cc(C(=O)NC(=S)Nc2ccc3ccccc3c2)cc(OC)c1OC
inactive: [1] 102% | [2] 88% | [3] 90.1% | [4] 100% | [5] 94.5% | [6] 103% | [7] 44.7% | [8] 93.1% | [9] 90.7% | [10] 115% | [11] 87.4% | [12] 100% | [20] 92% | [13] 107% | [15] 82.4% | [17] 36.5% | [18] 91% | [19] 98.1%

C/C(=C\c1ccc([N+](=O)[O-])cc1)C(=O)O
inactive: [1] 110% | [2] 97.9% | [3] 108% | [4] 102% | [5] 102% | [6] 105% | [7] 98.4% | [8] 100% | [9] 98.8% | [10] 95.1% | [11] 103% | [12] 107% | [20] 88.5% | [13] 97.7% | [15] 84.2% | [16] 97.8% | [17] 99.6% | [18] 98.6% | [19] 111%

CN(C)c1ccc2nc3ccc(=N)cc-3sc2c1
active: [3] 8.19% | [8] -11.3% | [16] 0.247%
inactive: [1] 86.7% | [2] 20.1% | [4] 11.5% | [5] 70.7% | [6] 54.2% | [7] 86.1% | [9] 13.9% | [10] 24.7% | [11] 38.8% | [12] 85.3% | [20] 22.3% | [13] 81.1% | [15] 12.3% | [17] 36% | [19] 82.9%

NCCC(=O)c1ccc(Cl)cc1
inactive: [1] 108% | [2] 98.1% | [3] 109% | [4] 110% | [5] 114% | [6] 100% | [7] 105% | [8] 104% | [9] 101% | [10] 102% | [11] 107% | [12] 106% | [20] 96.1% | [14] 105% | [15] 97.2% | [17] 112% | [18] 106% | [19] 109%

Cc1cc(C)c(CC(=O)O)c(C)c1
inactive: [1] 101% | [2] 95.2% | [3] 97.8% | [4] 120% | [5] 123% | [6] 98.6% | [7] 102% | [8] 108% | [9] 106% | [10] 98.9% | [11] 100% | [12] 99.4% | [20] 93.2% | [14] 103% | [15] 103% | [16] 101% | [17] 108% | [18] 96.5% | [19] 124%

CCCCC(CC)COC(C)=O (stereo not drawn)
inactive: [1] 106% | [2] 95.1% | [3] 96.4% | [4] 106% | [5] 117% | [6] 96.6% | [7] 99.3% | [8] 92.1% | [9] 104% | [10] 102% | [11] 109% | [12] 111% | [20] 91.2% | [13] 106% | [15] 97% | [16] 105% | [17] 103% | [18] 97.4% | [19] 108%
